PubChem BioAssay (NCATS)
Where “and” joins values, the source holds several entries; their conditions need not be identical. Equal entries are not always repeated. Records with an inconclusive call do not appear. Calls of active or inactive are those of the source. Calls follow the shape of the dose curve; as a rule, active = well fitted curve in the direction sought with a large enough effect; inconclusive = small, poorly fitted or top-dose-only effect, or another doubt; inactive = no such curve, though single readings can be large; an effect the other way counts as inactive or inconclusive.

Tests used:
CRL-7250 = normal cell line; assay: Cytotoxic Profiling of Annotated Libraries Using Quantitative High-Throughput Screening (AID 1296008); conditions: Five cell lines viability, CellTiter-Glo ATP luminescence, 48-72 h; max response: hits give low values; also: nearly all actives have a fitted effect of over 60% in size; also: potency is read from the fitted curve at half-maximal effect; as to max response: % is scaled to controls: 0 for no effect and ±100 for the full control effect
Summary of the method: (§1)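 Cytotoxicity was measured as CellTiter-Glo ATP luminescence, read after 10 min at room temperature. Compound treatment of the cells lasted 48 or 72 hr at 37 degrees Celsius in a qHTS format.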

HaCat = assay: as above; conditions: Five cell lines viability, CellTiter-Glo ATP luminescence, 48-72 h; max response: hits give low values
Summary of the method: as §1

KB-3-1 = assay: as above; conditions: Five cell lines viability, CellTiter-Glo ATP luminescence, 48-72 h; max response: hits give low values
Summary of the method: as §1

NIH3T3 [1] = assay: as above; conditions: Five cell lines viability, CellTiter-Glo ATP luminescence, 48-72 h; max response: hits give low values
Summary of the method: as §1

NIH3T3 [2] = assay: qHTS assay to identify novel small-molecules to repurpose for Merkel cell carcinoma treatment (AID 1296009); conditions: MCC and control cell lines, CellTiter-Glo viability, 72 h; series mostly up to 44.8 µM; also: nearly all actives have a fitted effect of over 60% in size
Summary of the method: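 Cell viability measured by CellTiter-Glo following 72 hr compound treatment at 37 degree celsius, with NPC and MIPE libraries tested in 8- and 11-point concentration series.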

C33A = assay: Primary qHTS to identify gynecologic anti-cancer compounds using libraries of approved drugs and bioactive compounds (AID 1345084); conditions: Gynecologic cancer cell panel viability, ATPlite luminescence, 48 h; series mostly up to 57.5 µM; also: % is scaled to controls: 0 for no effect and ±100 for the full control effect; nearly all actives have a fitted effect of over 55% in size
Summary of the method: (§2)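 Luminescence from the ATPlite ATP-monitoring reagent indicates viable cell number; lower signal means cytotoxicity. Cells received compound 16 h after seeding and were exposed for 48 h across five concentrations.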

CAOV3 = assay: as above; conditions: Gynecologic cancer cell panel viability, ATPlite luminescence, 48 h; series mostly up to 57.5 µM
Summary of the method: as §2

CASKI = assay: as above; conditions: Gynecologic cancer cell panel viability, ATPlite luminescence, 48 h; series mostly up to 57.5 µM
Summary of the method: as §2

Es-2 = assay: as above; conditions: Gynecologic cancer cell panel viability, ATPlite luminescence, 48 h; series mostly up to 57.5 µM
Summary of the method: as §2

HeLa = assay: as above; conditions: Gynecologic cancer cell panel viability, ATPlite luminescence, 48 h; series mostly up to 57.5 µM
Summary of the method: as §2

Hek293T = assay: as above; conditions: Gynecologic cancer cell panel viability, ATPlite luminescence, 48 h, control line for the selectivity index; series mostly up to 57.5 µM
Summary of the method: as §2

JEG-3 = assay: as above; conditions: Gynecologic cancer cell panel viability, ATPlite luminescence, 48 h; series mostly up to 57.5 µM
Summary of the method: as §2

PA-1 = assay: as above; conditions: Gynecologic cancer cell panel viability, ATPlite luminescence, 48 h; series mostly up to 57.5 µM
Summary of the method: as §2

SKOV3 = assay: as above; conditions: Gynecologic cancer cell panel viability, ATPlite luminescence, 48 h; series mostly up to 57.5 µM
Summary of the method: as §2

OV90 = assay: as above; conditions: Gynecologic cancer cell panel viability, ATPlite luminescence, 48 h; series mostly up to 57.5 µM
Summary of the method: as §2

COc1cc2ncnc(Nc3ccc(F)c(Cl)c3)c2cc1O
active: Potency (HaCat) 1.3 µM
inactive: outcome (CRL-7250) | max response (KB-3-1) -4.6% | outcome (NIH3T3 [1]) | Potency (NIH3T3 [2]) | Potency (C33A) | Potency (CAOV3) | Potency (CASKI) | Potency (Es-2) | Potency (HeLa) | Potency (Hek293T) | Potency (JEG-3) | Potency (PA-1) | Potency (SKOV3)

COc1ccc(CCc2nc3cc(-c4c(C)noc4C)ccc3n2CC(C)N2CCOCC2)cc1Cl (centres undefined)
inactive: max response (CRL-7250) -13.4% | max response (HaCat) -1.2% | max response (KB-3-1) 0.0649% | max response (NIH3T3 [1]) -17.1% | Potency (C33A) | Potency (CAOV3) | Potency (CASKI) | Potency (Es-2) | Potency (HeLa) | Potency (Hek293T) | Potency (JEG-3) | Potency (OV90)

C[C@@]12C(=O)N(c3ccc(C(=O)Nc4cccc5cccnc45)cc3)C(=O)[C@@H]1[C@@H]1C=C[C@H]2C1
inactive: max response (CRL-7250) -9.69% | max response (HaCat) -0.616% | max response (KB-3-1) -11.1% | outcome (NIH3T3 [1]) | Potency (NIH3T3 [2]) | Potency (C33A) | Potency (CAOV3) | Potency (CASKI) | Potency (Es-2) | Potency (HeLa) | Potency (Hek293T) | Potency (JEG-3) | Potency (OV90) | Potency (PA-1) | Potency (SKOV3)

Cc1cc(OCCCS(C)(=O)=O)cc(C)c1-c1cccc(COc2ccc3c(c2)OCC3CC(=O)O)c1 (centres undefined)
inactive: max response (CRL-7250) -4.99% | max response (HaCat) 0.974% | max response (KB-3-1) -3.22% | outcome (NIH3T3 [1]) | Potency (NIH3T3 [2]) | Potency (C33A) | Potency (CAOV3) | Potency (CASKI) | Potency (Es-2) | Potency (HeLa) | Potency (Hek293T) | Potency (JEG-3) | Potency (OV90) | Potency (SKOV3)

CC(=O)OC1C(OC(=O)c2ccccc2)C2C(C)(C)CCC(OC(C)=O)C2(C)C23CCC(C)(C2)C(=O)CC13 (centres undefined)
inactive: outcome (CRL-7250) | max response (HaCat) -16.6% | max response (KB-3-1) 6.15% | outcome (NIH3T3 [1]) | Potency (NIH3T3 [2]) | Potency (C33A) | Potency (CAOV3) | Potency (CASKI) | Potency (Es-2) | Potency (HeLa) | Potency (Hek293T) | Potency (JEG-3) | Potency (OV90) | Potency (PA-1) | Potency (SKOV3)

COc1cc(N(C)CCN(C)C)c(N)cc1Nc1nccc(-c2cn(C)c3ccccc23)n1
inactive: max response (CRL-7250) -5.14% | max response (HaCat) -1.2% | max response (KB-3-1) -6.79% | outcome (NIH3T3 [1]) | Potency (NIH3T3 [2]) | Potency (C33A) | Potency (CAOV3) | Potency (CASKI) | Potency (Es-2) | Potency (HeLa) | Potency (Hek293T) | Potency (JEG-3) | Potency (OV90) | Potency (PA-1) | Potency (SKOV3)

CCC[C@@]1(CCc2ccccc2)CC(O)=C([C@H](CC)c2cccc(NS(=O)(=O)c3ccc(C(F)(F)F)cn3)c2)C(=O)O1
inactive: outcome (CRL-7250) | max response (HaCat) 2.03% | max response (KB-3-1) -13.2% and -6.18% | outcome (NIH3T3 [1]) | Potency (NIH3T3 [2]) | Potency (C33A) | Potency (CASKI) | Potency (Es-2) | Potency (HeLa) | Potency (Hek293T) | Potency (JEG-3) | Potency (OV90) | Potency (PA-1) | Potency (SKOV3)

C[C@H]1CC[C@@]2(OC1)O[C@H]1CC3C4CC[C@H]5C[C@@H](O)CC[C@]5(C)C4=CC(=O)[C@]3(C)[C@H]1[C@@H]2C (some centres undefined)
inactive: outcome (CRL-7250) | max response (HaCat) -3.38% | max response (KB-3-1) 0.81% | outcome (NIH3T3 [1]) | Potency (NIH3T3 [2]) | Potency (C33A) | Potency (CASKI) | Potency (Es-2) | Potency (HeLa) | Potency (Hek293T) | Potency (JEG-3) | Potency (OV90) | Potency (PA-1) | Potency (SKOV3)

CCC(C)C(=O)O[C@H]1[C@@H](OC(=O)c2ccoc2)C[C@](C)(O)[C@]23OC(C)(C)[C@H](C[C@H](OC(=O)c4ccoc4)[C@]12COC(C)=O)[C@H]3OC(C)=O (some centres undefined)
inactive: max response (CRL-7250) -11% | max response (HaCat) -1.74% | max response (KB-3-1) 3.34% | outcome (NIH3T3 [1]) | Potency (NIH3T3 [2]) | Potency (C33A) | Potency (CAOV3) | Potency (CASKI) | Potency (Es-2) | Potency (HeLa) | Potency (Hek293T) | Potency (JEG-3) | Potency (OV90) | Potency (PA-1) | Potency (SKOV3)

CCc1c(Cl)c(O)c(Cl)c(O)c1C(=O)O[C@H]1[C@H](O)[C@H](OC)[C@H](OC/C2=C\C=C\C[C@H](O)/C(C)=C\[C@H](CC)[C@@H](O[C@@H]3OC(C)(C)[C@@H](OC(=O)C(C)C)[C@H](O)[C@@H]3O)/C(C)=C/C(C)=C/C[C@@H]([C@@H](C)O)OC2=O)O[C@@H]1C
inactive: outcome (CRL-7250) | max response (HaCat) -22.3% | max response (KB-3-1) -8.77% | outcome (NIH3T3 [1]) | Potency (NIH3T3 [2]) | Potency (C33A) | Potency (CAOV3) | Potency (CASKI) | Potency (Es-2) | Potency (HeLa) | Potency (Hek293T) | Potency (JEG-3) | Potency (OV90) | Potency (PA-1) | Potency (SKOV3)

COc1cc(OC)c2c(=O)[nH]c(-c3cc(C)c(OCCO)c(C)c3)nc2c1
inactive: max response (CRL-7250) -10.3% | max response (HaCat) 1.79% | outcome (KB-3-1) | max response (NIH3T3 [1]) -22% | Potency (C33A) | Potency (CAOV3) | Potency (CASKI) | Potency (Es-2) | Potency (HeLa) | Potency (Hek293T) | Potency (JEG-3) | Potency (OV90)

O=C(NCCN1CCN(c2cccc3c2OCCO3)CC1)c1ccc(F)cc1
inactive: max response (CRL-7250) 2.38% | max response (HaCat) -12.9% | max response (KB-3-1) -10.3% | max response (NIH3T3 [1]) 2.39% | Potency (C33A) | Potency (CAOV3) | Potency (CASKI) | Potency (Es-2) | Potency (HeLa) | Potency (Hek293T) | Potency (JEG-3) | Potency (OV90) | Potency (PA-1) | Potency (SKOV3)
